# PubChem BioAssay (NCATS)
# The source made the active and inactive calls. Calls come from the whole dose curve; as a rule, active = well fitted activation curve with a large enough effect; inconclusive = small, poorly fitted or top-dose-only effect; inactive = flat fitted curve, though single readings scatter.
# Experiment: Cellular Toxicity (caspase-3) HepG2 (AID 654);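 note: cells exposed to compound for 16 hours before reading; 0% = DMSO alone and 100% = caspase signal from 100 µM tamoxifen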
# Conditions: HepG2 caspase-3 activation, luminescence; series mostly up to 92.2 µM; caspase-3 activation: at the top concentration
# Description: NIH Chemical Genomics Center [NCGC]
# NIH Molecular Libraries Screening Centers Network [MLSCN]
# National Institutes of Environmental Health Sciences [NIEHS]
# National Toxicology Program [NTP]
# We have developed a 1536-well cell-based assay for quantitative high throughput screening (qHTS) against a number of cell lines to determine in vitro caspase 3/7 of small molecules. This particular assay uses the HepG2 cell line which is derived from human hepatocellular carcinoma.
# NCGC Assay Protocol Summary:
# The Caspase-Glo 3/7 assay (Promega) is a homogeneous method to measure caspase-3 and caspase-7 activities in cultured cells. The quantitation of caspase 3/7 activity is based on the cleavage of a peptide-aminoluciferin substrate. After caspase cleaves the substrate the free aminoluciferin is liberated and serves as the substrate of luciferase, which generates the light. The luminescent signal is proportional to amount of caspase 3/7 activity present.
# Using the Caspase-Glo 3/7 assay, the amount of caspase 3/7 activity was measured in the HepG2 cell line with complete culture medium following compound treatment for 16 hours. The assay was performed in opaque white 1536-well plates. In the screen, tamoxifen and doxorubicin were used as positive controls. Library compounds were measured for their ability to cause the activation of caspase 3/7 in the cell line, as reflected by an increase in luminescence signal, in a concentration-dependent manner. Data were normalized to the controls for basal activity (DMSO only) and 100% stimulation (100 uM tamoxifen). AC50 values were determined from concentration-response data modeled with the standard Hill equation.
# qHTS protocol for caspase 3/7 assay in HepG2 cells
# [Step] [Parameter] [Value] [Description]
# 1. Reagent; 5 uL; 1500 HepG2 cells/well
# 2. Time; 5 hr; 37 °C incubation
# 4. Controls; 23 nL; Tamoxifen 0.23 uM to 100 uM & Doxorubicin 7.0 pM to 100 uM
# 5. Time; 16 hr; 37 °C incubation
# 6. Reagent; 5 uL; Caspase-Glo 3/7 reagent
# 7. Time; 20 min; Room Temperature
# 8. Detection; Luminescence; Viewlux plate reader
# Keywords: caspase 3/7, apoptosis, HepG2 cell line, luminescence, NTPHTS, NTPHTS_NCGC, NIEHS, EPA, DSSTox, MLSMR, MLSCN, NIH Roadmap, qHTS, NCGC
row,Compound,caspase-3 activation
1,O=C(O)c1ccc(CO)o1,-0.31% (inactive)
2,CCCCC(CC)COC(=O)CCCCC(=O)OCC(CC)CCCC (stereo not given),0.443% (inactive)
3,C=C(C)C(=O)OCCCCCC,-0.345% (inactive)
4,c1ccc2c(c1)Oc1ccccc1S2,-0.086% (inactive)
5,C/C=C1\CC2C=CC1C2 (stereo not given),0.322% (inactive)
6,C=C(C)C(=O)OC,0.251% (inactive)
7,O=C(O)c1ccccc1[N+](=O)[O-],-0.318% (inactive)
8,CCCOCC(C)OCC(C)O (stereo not given),0.515% (inactive)
9,O=C(Cl)c1ccccc1[N+](=O)[O-],-0.547% (inactive)
10,C[C@@H]1CC2(OC3C[C@@]4(C)C5=CC[C@H]6C(C)(C)C(O[C@@H]7OC[C@@H](O)[C@H](O)[C@H]7O)CC[C@@]67C[C@@]57CC[C@]4(C)C31)OC(O)C1(C)OC21 (stereo not given in full),22.5% (inactive)
11,Cc1c(N)cccc1N,0.418% (inactive)
12,CCOc1ccccc1N,-0.146% (inactive)
13,Cc1ccc(C)c(N)c1,1.22% (inactive)
14,C=C(C)C(=O)OCC(C)O (stereo not given),0.634% (inactive)
15,CCOc1ccc(NC(C)=O)cc1N,0.453% (inactive)
16,CCNc1cc(O)ccc1C,1.83% (inactive)
17,NC(N)=S,-0.143% (inactive)
18,CCC1CO1 (stereo not given),1.23% (inactive)
19,Cc1ccc2oc(=O)ccc2c1,0.772% (inactive)
20,O=C(O)c1ccc(Cl)cc1Cl,0.645% (inactive)

row,Compound,caspase-3 activation
1,Cc1ccc([N+](=O)[O-])c(N)c1,0.919% (inactive)
2,CC1CCCO1 (stereo not given),-0.447% (inactive)
3,ClC/C=C/CCl,-0.0454% (inactive)
4,O=P(O)(OCc1ccccc1)OCc1ccccc1,0.412% (inactive)
5,O=Cc1cccc(Br)c1,0.00945% (inactive)
6,COC(=O)CS,0.175% (inactive)
7,CCOCCOCC,2.1% (inactive)
8,O=C(Cl)c1c(Cl)cccc1Cl,-0.0882% (inactive)
9,COC(=O)CCCC(=O)OC,0.415% (inactive)
10,Cc1cccc2cccnc12,0.174% (inactive)
11,CCCCC(=O)N(C)C,0.139% (inactive)
12,CC1CCC2CC1C2(C)C (stereo not given),0.852% (inactive)
13,CC(=O)OC(C)=O,-0.94% (inactive)
14,CCOC(=O)C(C)C(C)=O (stereo not given),0.882% (inactive)
15,Cc1ccc2c(c1[N+](=O)[O-])C(=O)c1ccccc1C2=O,-1.13% (inactive)
16,Clc1cc(Cl)cc(Cl)c1,0.928% (inactive)
17,COc1cccc(N)c1,3.59% (inactive)
18,O=C(O)c1ccccc1C(=O)O,0.107% (inactive)
19,CCCCCCC=O,1.29% (inactive)
20,O=[N+]([O-])c1ccc(CCO)cc1,-1.6% (inactive)
